Consider 14 molecules from PubChem BioAssay (EPA / NIEHS).

The source made the active and inactive calls. The calls were made as follows: active = hit-call score of the fitted dose curve at least 0.9, where 1 is the maximum; inactive = score below 0.9.

Read-out in this experiment: CFLAR gene, CFLAR (gene 8837)
The experiment can be described thus: LTEA_HepaRG_CFLAR: Life Technologies and Expression Analysis (LTEA) Assay for CFLAR gene using HepaRG (AID 2283455). The conditions noted are these: mRNA level, 48 h; actives raise or lower the signal. The gist of the method:
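HepaRG, 48 h exposure, 8-pt conc-response (100 uM top, half-log), 0.5% DMSO vehicle, duplicates. CFLAR expression by qRT-PCR; ACTB/GAPDH/POLR2A normalization; gain or loss fit vs DMSO baseline.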
Consider `CS(=O)(=O)c1ccc(C(=O)C2C(=O)CCCC2=O)c([N+](=O)[O-])c1`, for which the outcome was inactive.
`O=c1n(Cl)c(=O)n(Cl)c(=O)n1Cl`: the molecule was called inactive.
The value for `CCOP(=O)(OCC)Oc1nc(Cl)c(Cl)cc1Cl` was “inactive”; that for `Cc1cnc(C2=NC(C)(C(C)C)C(=O)N2)c(C(=O)O)c1` (centres undefined) was “inactive”; that for `CCOc1cc(C(C)(C)C)ccc1C1COC(c2c(F)cccc2F)=N1` (centres undefined) was “inactive”.
For the molecule `CCNC(=O)NC(=O)C(C#N)=NOC`, the molecule was called inactive.
The value for `CCOc1nc(F)cc2nc(S(=O)(=O)Nc3c(Cl)cccc3Cl)nn12` was “inactive”; that for `CNC(=O)N(C)c1nnc(C(C)(C)C)s1` was “inactive”.
For `CC(C)N1C(=O)c2ccccc2NS1(=O)=O`, the molecule was classed as inactive.
With `CS(=O)(=O)c1cc(C(F)(F)F)ccc1C(=O)c1cnoc1C1CC1` the entry was “inactive”; with `C=C(C)CN(CC)c1c([N+](=O)[O-])cc(C(F)(F)F)cc1[N+](=O)[O-]`, “inactive”.
Regarding `COc1ccc(-c2ccccc2)cc1NNC(=O)OC(C)C`, the result was inactive.
For `O=P(O)(O)CCCl`, the result was inactive.
As to `CC(C)=CC1C(C(=O)OCc2coc(Cc3ccccc3)c2)C1(C)C` (centres undefined), the molecule was called inactive.
